# Rows were chosen to be rich in hits. Some 1.2% of all compounds tested hit in one or more screens of this group.
# RGS16-Gao: regulators of human RGS16-Galphao interaction; bead-based flow cytometry RGS16-Galphao binding, fluorescence; actives lie on both sides; O15492+P09471; actives 0.38% (n = 220,000); binding response (% of control), % at 10 µM;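 note: Galphao activated by GDP with aluminum fluoride before binding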
# RGS8-Gao: modulates binding of RGS8 to human Galphao. response (percent of control binding), % at 10 µM. multiplexed bead flow cytometry; actives lie on both sides. actives 0.34% (n = 220,000). P09471; in the data active = response below about 60% or above about 140%; inactive = in between;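 note: Galphao activated as the GDP aluminium fluoride complex binding bead-coupled RGS8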
# Target sequence (P09471 whole entry, looked up): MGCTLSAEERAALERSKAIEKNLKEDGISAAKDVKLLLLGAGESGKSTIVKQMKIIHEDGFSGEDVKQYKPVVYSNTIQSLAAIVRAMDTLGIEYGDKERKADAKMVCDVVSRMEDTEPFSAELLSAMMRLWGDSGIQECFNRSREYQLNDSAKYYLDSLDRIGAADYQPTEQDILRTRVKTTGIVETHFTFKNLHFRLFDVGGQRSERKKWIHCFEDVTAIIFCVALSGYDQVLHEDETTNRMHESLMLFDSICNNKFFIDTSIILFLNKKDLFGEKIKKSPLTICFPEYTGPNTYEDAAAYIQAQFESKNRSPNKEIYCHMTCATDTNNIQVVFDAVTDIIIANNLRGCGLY
# RGS7-Gao reg: human RGS7-Galphao interaction regulation. P09471. Multiplexed bead flow cytometry, RGS7-Galphao binding; actives lie on both sides. binding response (% of control), % at 10 µM. actives 0.35% (n = 220,000). AID 1439; in the data active = binding response below about 49% or above about 150%; inconclusive = no clear call, values can overlap the other calls; inactive = in between;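 note: fluorescent Galphao held in activated GDP-AlF4 state binding bead-coupled RGS7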
# RGS4-Gao reg: human RGS4-Galphao interaction regulation; AID 1415; binding response (% of control), % at 10 µM; P09471; Multiplexed bead flow cytometry, RGS4-Galphao binding; actives lie on both sides; actives 0.33% (n = 220,000); in the data active = binding response below about 49% or above about 150%; inactive = in between;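 note: fluorescent Galphao activated with aluminum fluoride binding bead-coupled RGS4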
# Avidin fluor: compound fluoresces at 488/530 nm on avidin beads; compound fluorescence 488/530 nm, flow cytometry; stronger effect = higher value; fluorescence (KMESF) at 10 µM; actives 0.38% (n = 220,000); AID 1775; in the data active = fluorescence above about 47
# GSH fluor: compound fluoresces at 488/530 nm on GSH beads; fluorescence (KMESF) at 10 µM; AID 1776; actives 0.25% (n = 190,000); GSH beads flow cytometry, compound fluorescence 488/530 nm; stronger effect = higher value; in the data active = fluorescence above about 89;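 note: glutathione beads carrying GST-tagged Bcl family fusion proteins plus one bare bead set; values are compound well signal with DMSO vehicle wells as background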
# RGS-Gao: regulators of human RGS4-Galphao interaction; multiplexed bead flow cytometry, RGS–Galpha-o binding; actives 99% (n = 1,600); RGS4–Galpha-o binding response, % at 10 µM; AID 1504; shares compounds with RGS16-Gao;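 note: fluorescently labeled Galpha-o bound to GDP with aluminium fluoride binding biotinylated RGS beads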
# Avidin counter: interferes with biotinylated probe binding to avidin beads; streptavidin beads, fluorescein-biotin binding, flow cytometry; shares compounds with RGS16-Gao; AID 1783; 1,700 tested, under 10 active; inhibition, % at 10 µM;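 active = inhibition above 50%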;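 note: median green fluorescence of gated singlet beads compared with DMSO control wells; 0% = DMSO wells and 100% = complete loss of bead fluorescence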
# RGS8-Gao confirm: confirmation of regulators of human RGS8-Galphao interaction | AID 1836 | actives 3% (n = 1,700) | shares compounds with RGS16-Gao | binding response (% of control), % at 10 µM | bead-based flow cytometry RGS8-Galphao binding, fluorescence; actives lie on both sides; in the data active = binding response below about 72% or above about 130%; inactive = in between;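 note: Galphao activated as GDP AlF4 complex before binding bead RGS8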
# RGS7-Gao single: confirmation of regulators of human RGS7-Galphao interaction; response (percent of control binding), % at 10 µM; actives 7.8% (n = 1,700); AID 1837; shares compounds with RGS16-Gao; bead-based flow cytometry RGS7-Galphao binding; actives lie on both sides; in the data active = response below about 75% or above about 130%; inactive = in between;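 note: fluorescent Galphao activated with GDP and aluminum fluoride binding bead-coupled RGS7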
# RGS16-Gao single: confirmation of regulators of human RGS16-Galphao interaction; shares compounds with RGS16-Gao; bead-based flow cytometry, RGS16-Galphao binding; actives lie on both sides; response (% of control binding), % at 10 µM; actives 4% (n = 1,700); in the data active = response below about 74% or above about 130%; inactive = in between;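 note: Galphao activated as the GDP aluminium fluoride complex binding bead-coupled RGS16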
# RGS4-Gao confirm: RGS4-Galphao interaction regulation, single point confirmation. shares compounds with RGS16-Gao. binding response (% of control), % at 10 µM. actives 4% (n = 1,700). RGS4-Galphao binding, multiplexed bead flow cytometry; actives lie on both sides. AID 1840; in the data active = binding response below about 74% or above about 130%; inactive = in between
# RGS19-Gao single: RGS19-Galphao interaction regulation, single point confirmation; shares compounds with RGS16-Gao; bead-based flow cytometry RGS19-Galphao binding; actives lie on both sides; response (percent of control binding), % at 10 µM; actives 5% (n = 1,700); in the data active = response below about 50% or above about 160%; inactive = in between;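 note: 100% = no compound control and 0% = blank background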
# * = called active by the depositor; ? = inconclusive; / = not tested or not shown; [ ] = remark or other dose. Unless noted, the rule behind the calls is not given here.
SMILES,RGS16-Gao,RGS8-Gao,RGS7-Gao reg,RGS4-Gao reg,Avidin fluor,GSH fluor,Avidin counter,RGS8-Gao confirm,RGS7-Gao single,RGS16-Gao single,RGS4-Gao confirm,RGS19-Gao single,others
O=c1[nH]c2ccccc2nc1C(F)(F)F,167,137,?,173*[activator],6,/,-1,93,89,91,94,101,
COc1ccc(NC(=O)CSc2nnc(CNC(=O)c3ccco3)o2)cc1,111,105,108,105,25,11,/,/,/,/,/,/,
CC(C)(C)c1ccc(C(=O)O)c(C(=O)c2ccc(C(=O)O)cc2)c1,101,100,?,102,6,/,/,/,/,/,/,/,
CC(=O)N1CC2([N+](=O)[O-])CN(C(C)=O)CC([N+](=O)[O-])(C1)C2(C)C,195,126,111,108,20,11,/,/,/,/,/,/,
Cc1nn(C)c(C)c1/C=N/N=C1\CCC2C3CCc4cc(O)ccc4C3CCC12C (stereo not drawn),96,102,104,102,9,13,/,/,/,/,/,/,
O=C(N[C@@H](Cc1ccc(O)cc1)C(=O)O)c1ccc(C(F)(F)F)cc1,123,105,152*[activator],138,6,19,0,97,98,99,101,106,RGS-Gao=138*
COc1ccc(NC(=S)N2CCCC2)cc1OC,100,99,105,102,11,13,/,/,/,/,/,/,
COc1ccc(NC(=O)c2ccc(COc3ccc(C)cc3)o2)cc1,42,85,97,101,7,29,/,/,/,/,/,/,
CC1(C)N([O-])c2cc([N+](=O)[O-])ccc2[N+]1=O,-9.3*,29*,?,84,0,/,/,/,/,/,/,/,RGS-Gao=84*
O=C(CN1C(=O)NC2(CCCC2)C1=O)N1CCN(C(=O)c2ccco2)CC1,104,102,104,110,31,39,/,/,/,/,/,/,
COc1cccc(N2CCN(CC(=O)c3c(C)[nH]c4ccccc34)CC2)c1,15*,15*,17*,22*,-1,34,-1,101,100,103,99,108,
CC(C)(C)n1ncc2c(=O)n(CC(=O)NCc3ccccc3)cnc21,111,107,102,101,24,13,/,/,/,/,/,/,
CCN(CC)c1ccc(CN2CCC(C(=O)NCc3ccc(C)cc3)CC2)cc1,170,124,105,100,7,11,/,/,/,/,/,/,
O=C(NCC1CCCO1)C(c1cccs1)N(Cc1ccccc1Cl)C(=O)c1ccc(-c2ccccc2)[nH]1 (stereo not drawn),178*[activator],119,87,99,14,7,2,101,98,102,99,92,RGS-Gao=99*
O=C1C(Cl)=C(N2CCCCC2)C(=O)C(Cl)=C1c1cnc(N2CCCCC2)s1,32,50*,43*,69,1,3,1,37*,16*,27*,59*,-8.5*,RGS-Gao=69*
O=C(NC(Cc1ccccc1)C(=O)NCc1ccccn1)c1ccco1 (stereo not drawn),/,/,/,/,/,29,-1,100,100,101,101,81,
COc1ccccc1NS(=O)(=O)c1cc(NC(=O)c2cnccn2)ccc1N1CCOCC1,98,101,?,94,3,/,/,/,/,/,/,/,
CCC(C)NC(=S)N1CCN(C)CC1 (stereo not drawn),104,103,100,103,11,12,/,/,/,/,/,/,
